# Data: paper PMC7862700, “An all-to-all approach to the identification of sequence-specific readers for epigenetic DNA modifications on cytosine”
# Experiments:
# Assay in all cases: DAPPL (digital affinity profiling via proximity ligation, sequencing); 10 mM Tris-HCl pH 7.5, 50 mM NaCl, 1 mM DTT, 4% glycerol, room temperature, 30 min; GST-TFs on glutathione beads, 16-mer random dsDNA library, 0.1% formaldehyde crosslink after washing; high values mean tight binding
# Conditions in all cases: protein: recombinant; tags: N-terminal GST; dsDNA, one strand shown
# [1] = biological target: T1, ELK1 (Homo sapiens, UniProt P19419 1-428)
# T1 sequence: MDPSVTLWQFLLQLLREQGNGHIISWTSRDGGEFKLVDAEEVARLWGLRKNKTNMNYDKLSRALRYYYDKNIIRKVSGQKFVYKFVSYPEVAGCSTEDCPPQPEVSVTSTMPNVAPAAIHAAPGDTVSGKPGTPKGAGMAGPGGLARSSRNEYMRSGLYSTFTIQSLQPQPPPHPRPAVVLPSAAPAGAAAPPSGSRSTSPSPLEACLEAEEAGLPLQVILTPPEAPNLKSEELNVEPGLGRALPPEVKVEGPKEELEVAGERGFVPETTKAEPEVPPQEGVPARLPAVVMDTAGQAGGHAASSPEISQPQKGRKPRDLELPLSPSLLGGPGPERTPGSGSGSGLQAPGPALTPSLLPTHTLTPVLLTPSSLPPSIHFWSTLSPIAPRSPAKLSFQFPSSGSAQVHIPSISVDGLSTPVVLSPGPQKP
# Outline: (§1)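 Sequencing on an Illumina NextSeq500 followed washing, crosslinking with 0.1% formaldehyde, proximity ligation (BsaI/T4 ligase, 1 h, 37 °C) and PCR amplification of pools that had been incubated for 30 min at room temperature with 200 nmole of a random double-stranded 16-mer DNA library in Tris/NaCl/DTT/glycerol buffer. Each pool held DNA-barcoded human transcription factors, expressed in yeast as GST fusions and captured on glutathione beads, plus a tag-only sample. Binding signal is a hexamer's read frequency for a factor divided by its frequency in the tag-only sample.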
# [2] = biological target: SPIB (Homo sapiens, UniProt Q01892 1-262)
# Sequence of SPIB (Q01892 whole entry): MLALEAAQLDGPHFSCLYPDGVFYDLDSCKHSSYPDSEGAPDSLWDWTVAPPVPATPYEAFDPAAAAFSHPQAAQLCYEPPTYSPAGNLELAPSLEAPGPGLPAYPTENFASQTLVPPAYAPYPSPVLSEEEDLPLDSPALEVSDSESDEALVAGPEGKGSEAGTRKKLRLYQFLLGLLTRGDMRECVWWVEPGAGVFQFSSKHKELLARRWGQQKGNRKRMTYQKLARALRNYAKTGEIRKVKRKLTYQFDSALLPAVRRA
# Outline: as §1
# [3] = biological target: ETV5 (Homo sapiens, UniProt P41161 1-510)
# Sequence of ETV5 (P41161 whole entry): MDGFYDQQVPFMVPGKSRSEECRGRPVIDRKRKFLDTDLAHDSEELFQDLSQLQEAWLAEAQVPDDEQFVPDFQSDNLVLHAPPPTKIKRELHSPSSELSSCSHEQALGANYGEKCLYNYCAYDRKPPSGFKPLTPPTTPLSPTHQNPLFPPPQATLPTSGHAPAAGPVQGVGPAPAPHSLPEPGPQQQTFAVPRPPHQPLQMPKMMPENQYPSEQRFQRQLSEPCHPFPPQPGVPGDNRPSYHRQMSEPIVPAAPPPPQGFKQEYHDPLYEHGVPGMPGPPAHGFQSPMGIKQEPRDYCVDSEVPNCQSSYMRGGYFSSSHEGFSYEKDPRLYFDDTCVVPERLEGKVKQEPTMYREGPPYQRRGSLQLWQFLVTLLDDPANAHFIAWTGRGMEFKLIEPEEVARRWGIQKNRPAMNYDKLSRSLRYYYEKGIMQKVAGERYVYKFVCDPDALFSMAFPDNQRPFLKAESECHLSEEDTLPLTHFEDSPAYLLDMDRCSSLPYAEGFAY
# Outline: as §1
# [4] = biological target: ELF4 (Homo sapiens, UniProt Q99607 1-663)
# Sequence of ELF4 (Q99607 whole entry): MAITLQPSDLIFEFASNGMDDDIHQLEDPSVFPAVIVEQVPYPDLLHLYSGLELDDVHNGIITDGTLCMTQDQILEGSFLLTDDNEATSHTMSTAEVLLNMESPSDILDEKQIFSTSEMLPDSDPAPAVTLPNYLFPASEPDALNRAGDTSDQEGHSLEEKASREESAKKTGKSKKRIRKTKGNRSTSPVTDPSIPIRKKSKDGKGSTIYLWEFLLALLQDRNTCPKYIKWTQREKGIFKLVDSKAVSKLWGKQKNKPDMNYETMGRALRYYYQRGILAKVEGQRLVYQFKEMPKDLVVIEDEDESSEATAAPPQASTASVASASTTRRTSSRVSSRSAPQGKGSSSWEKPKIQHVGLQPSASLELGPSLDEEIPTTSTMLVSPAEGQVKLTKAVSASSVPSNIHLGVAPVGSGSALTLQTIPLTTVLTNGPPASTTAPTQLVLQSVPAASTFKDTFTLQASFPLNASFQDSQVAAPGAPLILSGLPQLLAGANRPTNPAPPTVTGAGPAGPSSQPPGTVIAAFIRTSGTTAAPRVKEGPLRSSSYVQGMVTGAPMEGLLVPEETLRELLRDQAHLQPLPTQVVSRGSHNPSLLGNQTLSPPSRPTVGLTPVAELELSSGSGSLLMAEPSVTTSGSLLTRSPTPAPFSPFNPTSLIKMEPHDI
# Outline: as §1
# [5] = biological target: T2, ELK4 (Homo sapiens, UniProt P28324-2 1-405)
# T2 sequence: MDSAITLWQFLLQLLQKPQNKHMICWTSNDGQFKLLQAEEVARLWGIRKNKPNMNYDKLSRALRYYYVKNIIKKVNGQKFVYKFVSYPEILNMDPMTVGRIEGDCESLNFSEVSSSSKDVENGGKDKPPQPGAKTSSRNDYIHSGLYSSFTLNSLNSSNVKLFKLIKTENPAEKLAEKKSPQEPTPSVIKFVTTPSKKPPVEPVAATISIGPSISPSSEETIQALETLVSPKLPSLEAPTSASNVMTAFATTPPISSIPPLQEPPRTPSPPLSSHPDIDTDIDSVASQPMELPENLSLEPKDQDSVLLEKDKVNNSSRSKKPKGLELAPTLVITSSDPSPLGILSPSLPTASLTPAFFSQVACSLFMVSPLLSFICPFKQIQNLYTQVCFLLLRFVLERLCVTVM
# Outline: as §1
# [6] = biological target: T3, ETV2 (Homo sapiens, UniProt O00321 1-342)
# T3 sequence: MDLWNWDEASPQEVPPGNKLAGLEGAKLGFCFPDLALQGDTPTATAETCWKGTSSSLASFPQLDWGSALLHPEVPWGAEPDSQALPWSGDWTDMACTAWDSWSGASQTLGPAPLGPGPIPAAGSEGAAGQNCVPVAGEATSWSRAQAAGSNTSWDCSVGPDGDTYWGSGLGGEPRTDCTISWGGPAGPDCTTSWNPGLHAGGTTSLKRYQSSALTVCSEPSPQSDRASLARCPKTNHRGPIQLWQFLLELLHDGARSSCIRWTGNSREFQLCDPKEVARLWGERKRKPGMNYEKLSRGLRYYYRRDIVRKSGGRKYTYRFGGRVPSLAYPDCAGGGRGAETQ
# Outline: as §1
# [7] = biological target: T4, ERF (Homo sapiens, UniProt P50548 1-548)
# T4 sequence: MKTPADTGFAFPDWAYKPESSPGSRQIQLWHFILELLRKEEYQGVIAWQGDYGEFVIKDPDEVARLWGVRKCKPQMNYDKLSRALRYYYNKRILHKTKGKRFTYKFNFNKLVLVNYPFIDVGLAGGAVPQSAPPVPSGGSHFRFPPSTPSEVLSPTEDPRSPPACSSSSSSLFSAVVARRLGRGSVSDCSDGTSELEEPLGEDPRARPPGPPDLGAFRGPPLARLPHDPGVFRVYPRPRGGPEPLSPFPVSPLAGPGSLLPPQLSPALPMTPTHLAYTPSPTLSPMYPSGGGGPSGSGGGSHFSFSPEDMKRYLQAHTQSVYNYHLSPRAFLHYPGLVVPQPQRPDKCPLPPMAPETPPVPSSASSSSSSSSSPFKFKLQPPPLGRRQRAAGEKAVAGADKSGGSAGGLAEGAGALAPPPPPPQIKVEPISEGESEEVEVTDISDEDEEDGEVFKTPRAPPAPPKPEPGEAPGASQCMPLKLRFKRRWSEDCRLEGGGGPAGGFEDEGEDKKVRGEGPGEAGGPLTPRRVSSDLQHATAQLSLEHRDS
# Outline: as §1
# [8] = biological target: T5, ETS2 (Homo sapiens, UniProt P15036 1-469)
# T5 sequence: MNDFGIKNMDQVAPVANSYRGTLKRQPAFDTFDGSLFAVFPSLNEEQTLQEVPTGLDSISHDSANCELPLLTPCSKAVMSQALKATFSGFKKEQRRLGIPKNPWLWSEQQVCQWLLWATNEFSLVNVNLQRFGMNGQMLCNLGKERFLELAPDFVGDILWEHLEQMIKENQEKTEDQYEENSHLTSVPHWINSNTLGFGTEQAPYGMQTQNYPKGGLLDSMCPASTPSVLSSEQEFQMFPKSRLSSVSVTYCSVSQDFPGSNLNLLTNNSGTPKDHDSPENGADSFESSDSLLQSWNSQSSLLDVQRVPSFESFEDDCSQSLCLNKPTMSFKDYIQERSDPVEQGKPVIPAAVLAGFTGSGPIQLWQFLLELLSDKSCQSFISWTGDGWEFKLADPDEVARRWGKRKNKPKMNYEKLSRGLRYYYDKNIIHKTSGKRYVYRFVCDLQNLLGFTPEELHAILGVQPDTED
# Outline: as §1
# [9] = biological target: T6, ETV3 (Homo sapiens, UniProt P41162-2 1-143)
# T6 sequence: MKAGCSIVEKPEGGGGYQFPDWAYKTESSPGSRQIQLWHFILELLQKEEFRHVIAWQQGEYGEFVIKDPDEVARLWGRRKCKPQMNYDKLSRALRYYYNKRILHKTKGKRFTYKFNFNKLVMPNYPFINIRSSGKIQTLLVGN
# Outline: as §1
# [10] = biological target: ETV6 (Homo sapiens, UniProt P41212 1-452)
# Sequence of ETV6 (P41212 whole entry): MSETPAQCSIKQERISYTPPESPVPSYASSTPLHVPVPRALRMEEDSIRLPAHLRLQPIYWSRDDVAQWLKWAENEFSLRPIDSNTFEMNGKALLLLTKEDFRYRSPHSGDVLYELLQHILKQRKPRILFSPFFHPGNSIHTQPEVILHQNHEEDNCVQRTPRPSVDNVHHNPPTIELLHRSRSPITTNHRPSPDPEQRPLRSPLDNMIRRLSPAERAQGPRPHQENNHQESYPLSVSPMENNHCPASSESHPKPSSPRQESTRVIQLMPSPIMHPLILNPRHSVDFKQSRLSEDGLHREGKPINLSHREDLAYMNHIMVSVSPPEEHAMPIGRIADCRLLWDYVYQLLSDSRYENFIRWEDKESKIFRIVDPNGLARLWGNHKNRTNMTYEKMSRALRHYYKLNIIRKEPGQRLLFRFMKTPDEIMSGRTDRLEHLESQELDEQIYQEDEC
# Outline: as §1
sequence,measurement,setting,value
TGTGCG,binding signal,[1],"1.08 fold enrichment (6-mer frequency, TF over GST control)"
same,binding signal,[2],"1.01 fold enrichment (6-mer frequency, TF over GST control)"
same,binding signal,[3],"1.04 fold enrichment (6-mer frequency, TF over GST control)"
same,binding signal,[4],"1.01 fold enrichment (6-mer frequency, TF over GST control)"
same,binding signal,[5],"1.14 fold enrichment (6-mer frequency, TF over GST control)"
same,binding signal,[6],"1.2 fold enrichment (6-mer frequency, TF over GST control)"
same,binding signal,[7],"1.06 fold enrichment (6-mer frequency, TF over GST control)"
same,binding signal,[8],"1.05 fold enrichment (6-mer frequency, TF over GST control)"
same,binding signal,[9],"1.04 fold enrichment (6-mer frequency, TF over GST control)"
same,binding signal,[10],"1.06 fold enrichment (6-mer frequency, TF over GST control)"
